Test results as given in the supplement of paper PMC11172423.
Values without a mark were called inactive.

What follows are molecules tested on Madurella mycetomatis MM55 (assay: growth relative to untreated control; higher = less inhibition, active = 20 or less). Conditions: 25 µM.
In short: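 Viability readout used either MTS (2 h, 490 nm) or resazurin (600 nm). Before this, hyphal fragments of M. mycetomatis MM55 or F. senegalensis CBS197.79 in colourless RPMI 1640 with L-glutamine and MOPS (68–72% transmission at 660 nm) had been exposed in 96-well plates to compound at 100 or 25 µM for 7 days at 37 °C. Growth denotes metabolic activity relative to the untreated growth control, with a medium-plus-dye blank subtracted from both.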

Compared with `CCOC(=O)CC(SP(=S)(OC)OC)C(=O)OCC` (stereo not drawn), `CCOP(=S)(OCC)Oc1nc(Cl)c(Cl)cc1Cl` is higher in growth: 128% for the first, 142% for the second.

Compared with `CNC(=O)Oc1cccc2c1OC(C)(C)O2`, `Cc1c(COC(=O)[C@@H]2[C@H](C=C(Cl)C(F)(F)F)C2(C)C)cccc1-c1ccccc1` is higher in growth: 95.6% for the first, 123% for the second.

Compared with `CC[C@@H](C(=O)[C@@H](C)[C@@H](O)[C@H](C)[C@@H]1O[C@@H]([C@@H](CC)C(=O)O)CC[C@@H]1C)[C@H]1O[C@]2(C=C[C@@H](O)[C@]3(CC[C@@](C)([C@H]4CC[C@](O)(CC)[C@H](C)O4)O3)O2)[C@H](C)C[C@@H]1C`, `CC[C@H]1CN2CCc3cc(OC)c(OC)cc3[C@@H]2C[C@@H]1C[C@H]1NCCc2cc(OC)c(OC)cc21` is lower in growth: 124% for the first, 84.8% for the second.

First: CN1C(=O)C(C(=O)Nc2ccc(Cl)c(Cl)c2)C(=O)N(C)C1=O
Second: CNC(=O)c1cc(Cl)cc(C)c1NC(=O)c1cc(Br)nn1-c1ncccc1Cl
The growth of the first is lower: 56% for the first, 81.9% for the second.

Going from `CCc1nn(C)c(C(=O)NCc2ccc(Oc3ccc(C)cc3)cc2)c1Cl` to `COc1ccc(C[C@H]2NC[C@H](O)[C@H]2OC(C)=O)cc1`, the growth rises from 66.4% to 111%.

First: Cc1cc(C2=NOC(c3cc(Cl)cc(Cl)c3)(C(F)(F)F)C2)ccc1C(=O)NCC(=O)NCC(F)(F)F (stereo not drawn)
Second: N#Cc1nn(-c2c(Cl)cc(C(F)(F)F)cc2Cl)c(N)c1S(=O)C(F)(F)F (stereo not drawn)
The growth of the first is lower: 43.8% for the first, 120% for the second.

With `CN1C2CCC1CC(C#N)C2` (stereo not drawn) the growth was 85.6%.

In the case of `CC(C)Nc1cc2c(cn1)nc(Nc1cc(Cl)cc(C(F)(F)F)c1)n2C1CCNC1` (stereo not drawn), the growth is reported as 7.15% (active).

Same assay, conditions: 100 µM

First: CCOC(=O)CC(SP(=S)(OC)OC)C(=O)OCC (stereo not drawn)
Second: CCOP(=S)(OCC)Oc1nc(Cl)c(Cl)cc1Cl
The growth of the first is higher: 131% for the first, 111% for the second.

First: CNC(=O)Oc1cccc2c1OC(C)(C)O2
Second: Cc1c(COC(=O)[C@@H]2[C@H](C=C(Cl)C(F)(F)F)C2(C)C)cccc1-c1ccccc1
The growth of the first is lower: 129% for the first, 156% for the second.

Compared with `CC[C@@H](C(=O)[C@@H](C)[C@@H](O)[C@H](C)[C@@H]1O[C@@H]([C@@H](CC)C(=O)O)CC[C@@H]1C)[C@H]1O[C@]2(C=C[C@@H](O)[C@]3(CC[C@@](C)([C@H]4CC[C@](O)(CC)[C@H](C)O4)O3)O2)[C@H](C)C[C@@H]1C`, `CC[C@H]1CN2CCc3cc(OC)c(OC)cc3[C@@H]2C[C@@H]1C[C@H]1NCCc2cc(OC)c(OC)cc21` is lower in growth: 70.3% for the first, 43.6% for the second.

Compared with `CCc1nn(C)c(C(=O)NCc2ccc(Oc3ccc(C)cc3)cc2)c1Cl`, `CNC(=O)c1cc(Cl)cc(C)c1NC(=O)c1cc(Br)nn1-c1ncccc1Cl` is lower in growth: 120% for the first, 57% for the second.

Going from `CN1C2CCC1CC(C#N)C2` (stereo not drawn) to `N#Cc1nn(-c2c(Cl)cc(C(F)(F)F)cc2Cl)c(N)c1S(=O)C(F)(F)F` (stereo not drawn), the growth falls from 117% to 86.5%.

`CN1C(=O)C(C(=O)Nc2ccc(Cl)c(Cl)c2)C(=O)N(C)C1=O` was tested, and the growth was 10.4% (active).
In the case of `Cc1cc(C2=NOC(c3cc(Cl)cc(Cl)c3)(C(F)(F)F)C2)ccc1C(=O)NCC(=O)NCC(F)(F)F` (stereo not drawn), the growth is reported as 9.07% (active).
`COc1ccc(C[C@H]2NC[C@H](O)[C@H]2OC(C)=O)cc1` was tested, and the growth was 3.35% (active).
With `CC(C)Nc1cc2c(cn1)nc(Nc1cc(Cl)cc(C(F)(F)F)c1)n2C1CCNC1` (stereo not drawn) the growth was 6.36% (active).
